Screening results from PubChem.
Tau ThT inhib: tau fibrillization inhibition (ThT binding) | P10636 | recombinant tau K18 P301L, heparin-induced fibrillization, ThT fluorescence | Potency, µM (series often up to 57.4 µM), for inactives: top-dose activity, negative = inhibition, hits mostly inhibitors | 2.1% of 270,000 active | AID 1460; further: nearly all actives have a fitted effect of over 55% in size
Target sequence (P10636 561-689 P618L limits assumed): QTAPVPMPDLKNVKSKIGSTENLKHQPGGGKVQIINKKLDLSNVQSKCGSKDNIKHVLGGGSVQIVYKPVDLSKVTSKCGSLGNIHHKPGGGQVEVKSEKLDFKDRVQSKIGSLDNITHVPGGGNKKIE
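Using a mix of unlabeled (15 uM) and Alexa 594-labeled (0.24 uM) tau K18 P301L, heparin-triggered fibrillization over 6 hr at 37 C was scored by ThT fluorescence.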
Tau FP inhib: inhibitors of human tau fibril formation; K18 P301L tau heparin fibrillization, Alexa594 FP, 6 h; Potency, µM (series often up to 57.7 µM), inactives show at the highest dose activity, negative = inhibition, most hits filed as inhibitors; 0.39% of 280,000 active; further: nearly all actives have a fitted effect of over 55% in size
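Recombinant K18 P301L […], labeled with Alexa 594 at 0.24 uM over 15 uM unlabeled; heparin inducer 20 uM final; 37 C, 6 hr; FP endpoint.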
RORg inh: inhibitors of mouse ROR gamma transcriptional activity; Potency, µM (top dose mostly 53.6 µM), inactives show top-dose activity change, negative = inhibition, hits mostly inhibitors; AID 2551; Drosophila S2 Gal4-RORgamma UAS-luciferase reporter, 20 h; 5.4% of 310,000 active; P51450; further: nearly all actives have a fitted effect of over 60% in size
Target sequence (P51450 whole entry, looked up, the tested form may be a part): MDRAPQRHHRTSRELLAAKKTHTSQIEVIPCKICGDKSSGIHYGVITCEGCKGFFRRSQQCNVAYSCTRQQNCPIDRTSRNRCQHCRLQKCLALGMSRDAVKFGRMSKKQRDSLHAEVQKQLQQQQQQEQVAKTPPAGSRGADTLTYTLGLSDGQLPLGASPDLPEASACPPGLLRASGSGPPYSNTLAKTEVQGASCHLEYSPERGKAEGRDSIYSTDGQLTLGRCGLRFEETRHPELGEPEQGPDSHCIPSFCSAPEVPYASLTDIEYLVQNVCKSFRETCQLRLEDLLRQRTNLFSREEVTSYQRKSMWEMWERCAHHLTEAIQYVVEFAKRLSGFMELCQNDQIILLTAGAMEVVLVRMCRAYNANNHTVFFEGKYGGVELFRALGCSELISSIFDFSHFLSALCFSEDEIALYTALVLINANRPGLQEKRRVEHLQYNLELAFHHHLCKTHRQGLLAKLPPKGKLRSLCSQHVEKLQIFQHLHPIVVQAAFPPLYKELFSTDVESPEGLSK
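Schneider cells (Drosophila), stable Gal4 DBD–ROR gamma + UAS-luc; 1 hr cmpd preincubation; Cu2+ induction 700 uM final; 20 hr ambient; luminescence.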
Tau fluor cs: counter-screen for tau fibril formation inhibitors | 0.93% of 280,000 active | Potency, µM (series often up to 57.7 µM), without a hit: top-dose activity change, negative = decrease | AID 1463 | tau K18 P301L (four-repeat tau fragment) Alexa594 fluorescence, heparin fibrillization; further: nearly all actives have a fitted effect of over 55% in size
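Human K18 P301L tau (15 uM unlabeled plus 0.24 uM Alexa 594-labeled, final) in 100 mM sodium acetate pH 7 was mixed with compound and 20 uM heparin and incubated 6 hr at 37 C.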
VP16 counter: inhibits Gal4-VP16 luciferase reporter, ROR gamma counter-screen; Drosophila S2 Gal4-VP16 UAS-luciferase, luminescence, 20 h; Potency, µM (doses to about 53.6 µM), inactives show at the top dose activity, negative = inhibition, hits mostly inhibitors; 3.5% of 310,000 active; AID 2546;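 further: Gal4-VP16 expression switched on by copper sulfate through the metallothionein promoter; nearly all actives have a fitted effect of over 50% in size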
An asterisk follows results filed as active; [ ] = another dose, or the depositor's remark. Shown are actives, neighbours in structure and some others; about 7.3% of the full set was active somewhere. The call rests on the fitted dose curve; in most records, active means well fitted curve in the direction sought with a large enough effect; inconclusive means small, poorly fitted or top-dose-only effect, or another doubt; inactive means no such curve, though single readings can be large; an effect the other way counts as inactive or inconclusive. On the % scale 0 is the no-effect control and ±100 the full control effect; potency means the concentration at half of the fitted maximal effect.

What do the screens show for `CC(/C=C1\SC(=S)N(NC(=O)c2ccccc2C)C1=O)=C\c1ccccc1`?
Tau ThT inhib: 4µM*; Tau FP inhib: 2%; RORg inh: -26%; Tau fluor cs: inconclusive; VP16 counter: -11%

What do the screens show for `COc1ccc(-c2nc(CSCC(=O)NCCc3ccc(OC)c(OC)c3)c(C)o2)cc1`?
Tau ThT inhib: inconclusive; Tau FP inhib: 10%; Tau fluor cs: -10%

How did COC(=O)Cc1ccc(NC(=S)NCc2ccc(OC)cc2)cc1 do in these assays?
Tau ThT inhib: -10%; Tau FP inhib: -1%; RORg inh: inconclusive; Tau fluor cs: -8%; VP16 counter: 1%

How did COc1ccccc1NS(=O)(=O)c1cc(NC(=O)c2ccc(Cl)nc2)ccc1Cl do in these assays?
Tau ThT inhib: 15%; Tau FP inhib: 25µM*; RORg inh: 16%; Tau fluor cs: 22µM*[quencher]; VP16 counter: 20µM*

What do the screens show for `CSCC[C@H](NC(=O)[C@@H]1CCCN1C(=O)CNC(=O)[C@H](CCCCN)NC(=O)[C@H](Cc1cnc[nH]1)NC(=O)[C@H](CO)NC(=O)[C@H](CC(C)C)NC(=O)[C@H](CCCN=C(N)N)NC(=O)[C@@H]1CCCN1C(=O)[C@H](CCCN=C(N)N)NC(=O)[C@@H]1CCC(=O)N1)C(=O)N1CCC[C@H]1C(=O)N[C@@H](Cc1ccccc1)C(=O)O`?
RORg inh: -4%; VP16 counter: -10%

What do the screens show for `O=C(NCc1ccco1)c1ccc2ccccc2c1`?
Tau ThT inhib: -17%; Tau FP inhib: inconclusive; RORg inh: inconclusive; Tau fluor cs: -15%; VP16 counter: 10µM*

Results for O=C(Cc1ccc(F)cc1)NCC1CCCO1 (configuration not stated) ?
Tau ThT inhib: -16%; Tau FP inhib: -9%; RORg inh: 11µM*; Tau fluor cs: -8%; VP16 counter: -21%

How did CC(C)c1nnc(NC(=O)c2ccc3c(c2)OCO3)s1 do in these assays?
Tau ThT inhib: 2%; Tau FP inhib: -8%; RORg inh: 6.3µM*; Tau fluor cs: 3%; VP16 counter: inconclusive

How did COC(=O)c1ccc(C(NC(=O)OCc2ccccc2)/C(I)=C/[C@@H](C)C(=O)NCc2ccncc2)cc1 (some centres not stated) do in these assays?
Tau ThT inhib: inconclusive; Tau FP inhib: 1%; RORg inh: inconclusive; Tau fluor cs: -12%; VP16 counter: 4%

How did Oc1ccc(/C=N/Nc2ncc(Br)cn2)c(O)c1 do in these assays?
Tau ThT inhib: inconclusive; Tau FP inhib: 18%; RORg inh: inconclusive; Tau fluor cs: inconclusive; VP16 counter: inconclusive

How did COc1ccc(-c2cn[nH]c2-c2ccc(O)cc2O)cc1 do in these assays?
RORg inh: -31%; VP16 counter: 0%

How did O=C(CSc1nc(-c2ccco2)cc(C(F)(F)F)n1)Nc1ccc(C(=O)N2CCCCC2)cc1 do in these assays?
Tau ThT inhib: -1%; Tau FP inhib: -11%; RORg inh: inconclusive; Tau fluor cs: inconclusive; VP16 counter: 4.5µM*

How did N#CC1=C(N)OC2=C(CCC/C2=C/c2ccoc2)C1c1ccoc1 (configuration not stated) do in these assays?
Tau ThT inhib: 28µM*; Tau FP inhib: inconclusive; RORg inh: 5%; Tau fluor cs: -21%; VP16 counter: 8%

Results for CCOC(=O)c1sc(C)c2c1NC(c1ccc(N(C)C)cc1)NC2=O (configuration not stated) ?
Tau ThT inhib: -13%; Tau FP inhib: -2%; RORg inh: 15%; Tau fluor cs: -11%; VP16 counter: -1%

What do the screens show for `Cc1ccc(O)c(C2=NCCNC(C(F)(F)F)=C2)c1`?
Tau ThT inhib: -21%; Tau FP inhib: 2%; RORg inh: 2%; Tau fluor cs: -12%; VP16 counter: -1%

How did O=C(NCC(c1ccc2c(c1)OCO2)N1CCOCC1)C(=O)Nc1ccc(Cl)cc1 (configuration not stated) do in these assays?
Tau ThT inhib: inconclusive; Tau FP inhib: -6%; Tau fluor cs: -16%

What do the screens show for `O=C(Nc1ccccc1C(=O)Nc1nnc(C(F)(F)F)s1)c1ccccc1Cl`?
Tau ThT inhib: -10%; Tau FP inhib: -6%; RORg inh: inconclusive; Tau fluor cs: inconclusive; VP16 counter: 16µM*

What do the screens show for `N#CCCn1c(=S)[nH]c2ccccc21`?
Tau ThT inhib: -5%; Tau FP inhib: -3%; RORg inh: 14%; Tau fluor cs: -1%; VP16 counter: 5%

How did Cc1ncc(CO)c(/C=N/NC(=O)c2ccc(O)cc2)c1O do in these assays?
Tau ThT inhib: -4%; Tau FP inhib: 2%; RORg inh: 10µM*; Tau fluor cs: -4%; VP16 counter: inconclusive

How did O=C1c2ccccc2-c2onc3c(Br)cc(NC4CCCCC4)c1c23 do in these assays?
Tau ThT inhib: 11µM*; Tau FP inhib: inconclusive; Tau fluor cs: -12%

What do the screens show for `O=[N+]([O-])c1cc2c(cc1C=Nc1ccccc1)OCO2`?
Tau ThT inhib: inconclusive; Tau FP inhib: -8%; RORg inh: -20%; Tau fluor cs: -17%; VP16 counter: -7%

Results for CC(C)CNc1cc(NC2CCCCC2)c2c3c(onc13)-c1ccccc1C2=O ?
Tau ThT inhib: inconclusive; Tau FP inhib: 6%; Tau fluor cs: inconclusive

What do the screens show for `N#Cc1ccc(/C=N/NC(=S)Nc2ccc(S(=O)(=O)N3CCOCC3)cc2)cc1`?
Tau ThT inhib: -1%; Tau FP inhib: -3%; RORg inh: 1.8µM*; Tau fluor cs: -9%; VP16 counter: inconclusive

What do the screens show for `CCC1=C[C@@H]2CN(C1)Cc1c([nH]c3ccccc13)[C@@](C(=O)OC)(c1cc3c(cc1OC)N(C)[C@@H]1[C@@](O)(C(=O)OC)[C@H](OC(C)=O)[C@]4(CC)C=CCN5CC[C@]31[C@@H]54)C2`?
RORg inh: 9%; VP16 counter: -8%

Results for O=c1[nH]c(-c2ccccc2O)nc2ccccc12 ?
Tau ThT inhib: -8%; Tau FP inhib: 6%; RORg inh: 24%; Tau fluor cs: -7%; VP16 counter: 28%

What do the screens show for `COc1cc(NS(=O)(=O)c2ccc(NC(=O)c3ccc(C(C)=O)cc3)cc2)nc(OC)n1`?
Tau ThT inhib: -9%; Tau FP inhib: -4%; Tau fluor cs: -7%

How did Cc1[nH]c2ccccc2c1CCN(Cc1cccnc1)C(=S)Nc1ccc(F)cc1 do in these assays?
Tau ThT inhib: -11%; Tau FP inhib: 13%; RORg inh: 16%; Tau fluor cs: inconclusive; VP16 counter: -6%

How did NS(=O)(=O)c1ccc(NS(=O)(=O)c2ccc(NC(=S)Nc3ccccc3)cc2)cc1 do in these assays?
Tau ThT inhib: -3%; Tau FP inhib: 3%; RORg inh: -26%; Tau fluor cs: -3%; VP16 counter: 5%

What do the screens show for `Cc1ccc(O)c(N=Cc2cc(Cc3ccccc3)cc([N+](=O)[O-])c2O)c1`?
Tau ThT inhib: 8.9µM*; Tau FP inhib: inconclusive; RORg inh: 13µM*; Tau fluor cs: inconclusive; VP16 counter: -17%[10 µM]

What do the screens show for `Cc1c(Cl)cccc1NC(=S)NCC1COc2ccccc2O1` (configuration not stated)?
Tau ThT inhib: -3%; Tau FP inhib: -2%; RORg inh: 6.3µM*; Tau fluor cs: -24%; VP16 counter: inconclusive

What do the screens show for `Cc1[nH]nc(-c2ccc(OCc3cnn(-c4ccccc4)c3)cc2O)c1Oc1ccccc1F`?
Tau ThT inhib: 7%; Tau FP inhib: inconclusive; RORg inh: 6.3µM*; Tau fluor cs: inconclusive; VP16 counter: 10µM*
